Source: PubChem BioAssay AID1159580 (chemical genetic matrix, 2015)
In all, about 5,500 compounds went through this assay and about 2,000 (36%) were called active. Another 18% or so got no clear call; they are omitted. Rule as the data show it: active = normalized growth mostly below about 0.91 (no sharp cut-off); inconclusive = no clear call, values can overlap the other calls; inactive = mostly above about 0.92. Some of the results follow.

Test: chemical genetic growth profiling, strain panel (AID 1159580);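 also: tested at 20 µM; growth read once vehicle control cultures reached saturation at 30 °C; 1 = growth at the plate median or of vehicle wells; lower values mean less growth of the strain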
Conditions: S. cerevisiae deletion strains, growth OD
[1] = locus YDL101C, strain DUN1, stronger effect = lower value
[2] = locus YHR030C, strain SLT2, stronger effect = lower value

Measured: normalized growth

CCOC(=O)C1=C(N)OC2=C(C(=O)CC(C)(C)C2)C1c1ccc(Cl)cc1Cl (stereo unspecified)
active: [2] 0.804
inactive: locus YAR019C, strain CDC15, stronger effect = lower value 0.984 | locus YBL105C, strain PKC1, stronger effect = lower value 0.982 | locus YBR135W, strain CKS1, stronger effect = lower value 0.978 | locus YBR136W, strain MEC1, stronger effect = lower value 0.981 | locus YBR160W, strain CDC28, stronger effect = lower value 0.964 | locus YDL017W, strain CDC7, stronger effect = lower value 0.978 | locus YDL028C, strain MPS1, stronger effect = lower value 0.98 | [1] 0.966 | locus YDL108W, strain KIN28, stronger effect = lower value 0.978 | locus YDL132W, strain cdc53, stronger effect = lower value 0.975 | locus YDL214C, strain PRR2, stronger effect = lower value 0.968 | locus YDR052C, strain DBF4, stronger effect = lower value 0.979 | locus YDR054C, strain cdc34, stronger effect = lower value 0.965 | locus YDR226W, strain ADK1, stronger effect = lower value 0.978 | locus YDR477W, strain SNF1, stronger effect = lower value 0.95 | locus YER123W, strain YCK3, stronger effect = lower value 0.927 | locus YER133W, strain GLC7, stronger effect = lower value 0.959 | locus YFL009W, strain cdc4, stronger effect = lower value 0.974 | locus YFL029C, strain CAK1, stronger effect = lower value 0.981 | locus YFR003C, strain YPI1, stronger effect = lower value 0.982 | locus YFR019W, strain FAB1, stronger effect = lower value 0.956 | locus YFR028C, strain CDC14, stronger effect = lower value 0.976 | locus YGR040W, strain KSS1, stronger effect = lower value 0.954 | locus YGR052W, strain FMP48, stronger effect = lower value 1.08 | locus YGR092W, strain DBF2, stronger effect = lower value 0.973 | locus YHR079C, strain IRE1, stronger effect = lower value 0.943 | locus YHR082C, strain KSP1, stronger effect = lower value 1.01 | locus YHR205W, strain SCH9, stronger effect = lower value 0.953 | locus YIL147C, strain SLN1, stronger effect = lower value 0.984 | locus YJL095W, strain BCK1, stronger effect = lower value 0.904 | locus YJL128C, strain PBS2, stronger effect = lower value 0.975 | locus YJL157C, strain FAR1, stronger effect = lower value 0.976 | locus YJR016C, strain ILV3, stronger effect = lower value 0.99 | locus YJR066W, strain TOR1 (second series), stronger effect = lower value 0.95 | locus YJR066W, strain TOR1, stronger effect = lower value 0.947 | locus YKL048C, strain ELM1, stronger effect = lower value 0.948 | locus YKL067W, strain YNK1, stronger effect = lower value 0.959 | locus YKL101W, strain HSL1, stronger effect = lower value 0.963 | locus YKL193C, strain SDS22, stronger effect = lower value 0.973 | locus YKL203C, strain TOR2, stronger effect = lower value 1 | locus YLR113W, strain HOG1, stronger effect = lower value 0.934 | locus YLR133W, strain CKI1, stronger effect = lower value 0.961 | locus YLR403W, strain SFP1, stronger effect = lower value 0.964 | locus YML070W, strain DAK1, stronger effect = lower value 0.944 | locus YMR001C, strain CDC5, stronger effect = lower value 0.984 | locus YMR205C, strain PFK2 (second series), stronger effect = lower value 0.976 | locus YMR277W, strain FCP1, stronger effect = lower value 0.98 | locus YNL006W, strain LST8, stronger effect = lower value 0.987 | locus YNL020C, strain ARK1, stronger effect = lower value 0.95 | locus YNL161W, strain CBK1, stronger effect = lower value 0.983 | locus YNL183C, strain NPR1, stronger effect = lower value 0.934 | locus YNL207W, strain RIO2, stronger effect = lower value 0.989 | locus YNL222W, strain SSU72, stronger effect = lower value 0.977 | locus YNL307C, strain MCK1 (second series), stronger effect = lower value 0.947 | locus YOL078W, strain AVO1, stronger effect = lower value 0.979 | locus YOL136C, strain PFK27, stronger effect = lower value 0.952 | locus YOR061W, strain CKA2, stronger effect = lower value 0.958 | locus YOR119C, strain RIO1, stronger effect = lower value 1.06 | locus YOR231W, strain MKK1, stronger effect = lower value 0.953 | locus YOR329C, strain SCD5, stronger effect = lower value 0.976 | locus YPL031C, strain PHO85, stronger effect = lower value 0.948 | locus YPL153C, strain RAD53, stronger effect = lower value 0.952 | locus YPL204W, strain HRR25, stronger effect = lower value 0.933 | locus YPL209C, strain IPL1, stronger effect = lower value 0.966 | locus YPL256C, strain CLN2, stronger effect = lower value 0.876 | locus YPR025C, strain CCL1, stronger effect = lower value 0.979 | locus YPR106W, strain ISR1, stronger effect = lower value 0.979 | locus YPR111W, strain DBF20, stronger effect = lower value 0.964 | strain NNK1, stronger effect = lower value 0.973 | strain TSCII, stronger effect = lower value 0.982

COc1cccc(C2C3=C(CC(C)(C)CC3=O)OC3=C2C(=O)CC(C)(C)C3)c1O
inactive: locus YAL013W, strain DEP1, stronger effect = lower value 1 | locus YBR229C, strain ROT2, stronger effect = lower value 0.987 | locus YCL061C, strain MRC1, stronger effect = lower value 1.02 | [1] 1.01 | locus YDL134C, strain PPH21, stronger effect = lower value 0.978 | locus YDR150W, strain NUM1, stronger effect = lower value 1.04 | locus YEL061C, strain CIN8, stronger effect = lower value 0.965 | locus YGR078C, strain PAC10, stronger effect = lower value 1 | [2] 1.08 | locus YHR087W, strain rtc3, stronger effect = lower value 0.958 | locus YJR043C, strain POL32, stronger effect = lower value 1.03 | locus YJR075W, strain HOC1, stronger effect = lower value 1 | locus YKL190W, strain CNB1, stronger effect = lower value 0.988 | locus YLR039C, strain RIC1, stronger effect = lower value 1.08 | locus YLR058C, strain SHM2 (second series), stronger effect = lower value 0.991 | locus YLR085C, strain ARP6, stronger effect = lower value 0.977 | locus YLR262C, strain YPT6, stronger effect = lower value 1.04 | locus YML094W, strain GIM5, stronger effect = lower value 1.01 | locus YMR219W, strain ESC1, stronger effect = lower value 1 | locus YMR263W, strain SAP30, stronger effect = lower value 0.999 | locus YMR307W, strain GAS1, stronger effect = lower value 0.876 | locus YNL128W, strain TEP1, stronger effect = lower value 0.983 | locus YNL153C, strain GIM3, stronger effect = lower value 1 | locus YNL298W, strain CLA4 (second series), stronger effect = lower value 0.927 | locus YNL322C, strain KRE1, stronger effect = lower value 0.993 | locus YNR030W, strain Alg12, stronger effect = lower value 0.977 | locus YOL006C, strain TOP1, stronger effect = lower value 0.947 | locus YPL055C, strain LGE1, stronger effect = lower value 1 | locus YPL241C, strain CIN2, stronger effect = lower value 1.01 | locus YPR135W, strain CTF4, stronger effect = lower value 0.976
